According to PubChem BioAssay (NCATS):
Results filed as inconclusive are left out. Values without a mark were called inactive. Calls of active or inactive are those of the source. The call rests on the fitted dose curve; in most records, active means well fitted curve in the direction sought with a large enough effect; inconclusive means small, poorly fitted or top-dose-only effect, or another doubt; inactive means no such curve, though single readings can be large; an effect the other way counts as inactive or inconclusive. Where a SMILES comes first, the peptide text is derived from it.

assay: Primary qHTS for inhibitors of nuclear receptor binding SET domain protein 2 (NSD2) in an isogenic RCH-ACV NSD2 p.E1099K mutant (9B) (AID 1645876); conditions: RCH-ACV NSD2 E1099K (9B) viability, CellTiter-Glo, 72 h; series mostly up to 44.9 µM; activity change, negative = viability loss: at the top concentration
Further: nearly all actives have a fitted effect of over 70% in size.
On the % scale 0 is the no-effect control and ±100 the full control effect.

Row | SMILES | activity change, negative = viability loss
1 | CSCC[C@H](NC(=O)[C@H](CO)NC(=O)[C@H](CCC(=O)O)NC(C)=O)C(=O)N[C@H](C=O)CC(=O)O (Ac-ESMD-aldehyde) | -10.4% [at 9.23 µM]
2 | CC(=O)O[C@H]1[C@H](O[C@H]2CC[C@]34C[C@]35CC[C@]3(C)[C@@H]([C@@]6(C)CC[C@@H](C(C)(C)O)O6)[C@@H](O)C[C@@]3(C)[C@@H]5C[C@H](O[C@@H]3O[C@H](CO)[C@@H](O)[C@H](O)[C@H]3O)[C@H]4C2(C)C)OC[C@@H](OC(C)=O)[C@@H]1O | 3.05%
3 | CC1=C2C(=O)C=C(CO)C2C2OC(=O)C(CS(=O)(=O)O)C2C(OC(=O)Cc2ccc(O)cc2)C1 (stereo unspecified) | -13.1% [at 17.3 µM]
4 | C/C=C(\C)C(=O)OC[C@H]1O[C@@H](O[C@H]2[C@@H](O[C@H]3O[C@H](COC(=O)/C(C)=C/C)[C@@H](O)[C@H](O)[C@H]3O[C@@H]3O[C@H](COC(=O)/C(C)=C/C)[C@@H](O)[C@H](OC(=O)/C(C)=C/C)[C@H]3O)O[C@H](COC(=O)/C(C)=C/C)[C@@H](O)[C@@H]2O)[C@H](O)[C@@H](O)[C@@H]1O | -1.81% [at 9.23 µM]

assay: Primary qHTS for inhibitors of nuclear receptor binding SET domain protein 2 (NSD2) in an RCH-ACV wild type WT cells (2C) (AID 1645877); conditions: RCH-ACV (leukaemia line) NSD2 WT (2C) viability, CellTiter-Glo, 72 h; series mostly up to 44.9 µM; activity change, negative = cell killing: at the top concentration

Row | SMILES | outcome | activity change, negative = cell killing
5 | CC1=CC(=O)CC(C)(C)[C@@]1(O)/C=C/C(C)O[C@@H]1O[C@H](CO)[C@@H](O)[C@H](O)[C@H]1O (stereo partly specified) | inactive [at 17.3 µM] | 
6 | CC1(C)CC[C@]2(C(=O)O[C@@H]3O[C@H](CO[C@@H]4O[C@H](CO)[C@@H](O)[C@H](O)[C@H]4O)[C@@H](O)[C@H](O[C@@H]4O[C@H](CO)[C@@H](O)[C@H](O)[C@H]4O)[C@H]3O)CC[C@]3(C)C(=CCC4[C@@]5(C)CC[C@H](O[C@@H]6OC[C@@H](O)[C@H](O)[C@H]6O)[C@@](C)(C(=O)O)C5CC[C@]43C)[C@@H]2C1 (stereo partly specified) | inactive [at 9.23 µM] | 
7 | C=C1C[C@H](O)[C@@H](O)[C@@]2(C)C1[C@@H](O)[C@H]1OC(=O)C3[C@@H](C)[C@@H](O)[C@H](O)C2[C@]31C (stereo partly specified) |  | -18.8%
8 | C=C1CCC2(OC1)OC1CC3C4CC=C5CC(O)CC(O[C@@H]6OC[C@H](OC(=O)C(O)C(C)CC)[C@H](O)[C@H]6O[C@@H]6O[C@@H](C)[C@H](O)[C@@H](O)[C@H]6O)C5(C)C4CCC3(C)C1C2C (stereo partly specified) |  | -9.66% [at 9.23 µM]
9 | CC1=C2C(=O)C=C(CO[C@@H]3O[C@H](CO)[C@@H](O)[C@H](O)[C@H]3O)[C@@H]2[C@H]2OC(=O)[C@H](C)[C@@H]2[C@@H](O)C1 |  | 0.0438% [at 17.3 µM]
10 | COc1cc(C(=O)OCC2=CCC3C(C(=O)O)=COC(O[C@@H]4O[C@H](CO)[C@@H](O)[C@H](O)[C@H]4O)C23)ccc1O (stereo partly specified) | inactive [at 17.3 µM] | 
11 | COc1cc(C(=O)OC[C@@]2(O)CO[C@@H](O[C@H]3[C@H](Oc4ccc(O)cc4)O[C@H](CO)[C@@H](O)[C@@H]3O)[C@@H]2O)cc(OC)c1O |  | -15.8% [at 17.3 µM]
12 | C/C=C(\C)C(=O)OC[C@H]1O[C@@H](O[C@H]2[C@@H](O[C@H]3O[C@H](COC(=O)/C(C)=C/C)[C@@H](O)[C@H](O)[C@H]3O[C@@H]3O[C@H](CO)[C@@H](O)[C@H](OC(=O)/C(C)=C/C)[C@H]3O)O[C@H](COC(=O)/C(C)=C/C)[C@@H](O)[C@@H]2O)[C@H](O)[C@@H](O)[C@@H]1O |  | -10.6% [at 9.23 µM]
13 | CC(CC12CCCN1C(=O)C1CCCN1C2=O)OC(N)=O (stereo unspecified) | inactive | 
14 | CC1=CC2=C(C)C(=O)C(C)(O)C(O)C2CO1 (stereo unspecified) |  | 2.35%
15 | COc1cc(CO)ccc1O[C@@H]1O[C@H](CO)[C@@H](O)[C@H](O)[C@H]1O |  | -11.5%
16 | COC1OC(O)C2(CCC3(O2)C(C)CC2OC(=O)C4(C)CCCC3(C)C24)C1O (stereo unspecified) |  | 2.67%
17 | COc1cc(C)c(C(=O)NC2C(C)OC(OC3CCC(C)C4C3C=C(C)C3/C(C)=C\CC/C(C)=C/C5(C)C=C(C(=O)O)C(C)CC56OC(=O)/C(=C(\O)C34C)C6=O)C(O)C2(C)O)c(O)c1 (stereo unspecified) | inactive [at 9.23 µM] | 
18 | CC/C=C\CC1C(CC(=O)O)CCC1OC1OC(CO)C(O)C(O)C1O (stereo unspecified) | inactive | 
19 | C/C(=C\CCC(C)(C)O)CCO[C@@H]1O[C@H](CO[C@@H]2O[C@@H](C)[C@H](O)[C@@H](O)[C@H]2O)[C@@H](O)[C@H](O)[C@H]1O |  | 1.46% [at 17.3 µM]
20 | CC(C)(O)C(O)C(=O)OCc1ccc(O[C@@H]2O[C@H](CO)[C@@H](O)[C@H](O)[C@H]2O)cc1 (stereo partly specified) |  | 4.71% [at 17.3 µM]
21 | O=C1NC(=O)/C(=C/c2cccc(C(F)(F)F)c2)S1 |  | -13%
